Measured values: PubChem BioAssay (NCATS)
Inconclusive results are not listed. Activity calls are given as the source filed them. The call rests on the fitted dose curve; in most records, active means well fitted inhibition curve with a large enough effect; inconclusive means small, poorly fitted or top-dose-only effect; inactive means flat fitted curve, though single readings scatter.

Experiments:
Assay in all cases: qHTS profiling for inhibitors of Plasmodium falciparum proliferation (AID 504749); further: nearly all actives have a fitted effect of over 60% in size
Conditions in all cases: P. falciparum in erythrocytes, SYBR Green DNA, 72 h; series mostly up to 28.7 µM
CP260 = system: CP260
In short: (§1)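 Three-day growth assay of blood-stage parasites in erythrocytes (0.3% parasitemia, 2.5% hematocrit) at 37 C, 5% CO2, quantified by SYBR Green DNA staining after overnight detergent lysis.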

CP265 = system: CP265
In short: as §1

CP266 = system: CP266
In short: as §1

CP268 = system: CP268
In short: as §1

CP269 = system: CP269
In short: as §1

CP286 = system: CP286
In short: as §1

CP291 = system: CP291
In short: as §1

CP297 = system: CP297
In short: as §1

CP305 = system: CP305
In short: as §1

CP315 = system: CP315
In short: as §1

CP325 = system: CP325
In short: as §1

CP329 = system: CP329
In short: as §1

CP335 = system: CP335
In short: as §1

DFO2036 = system: DFO2036
In short: as §1

DIV14 = system: DIV14
In short: as §1

DIV17 = system: DIV17
In short: as §1

DIV30 = system: DIV30
In short: as §1

Dd2 = system: Dd2
In short: as §1

ECU = system: ECU
In short: as §1

FAB9 = system: FAB9
In short: as §1

GB4 = system: GB4
In short: as §1

HB3 = system: HB3
In short: as §1

ICS = system: ICS
In short: as §1

JCK = system: JCK
In short: as §1

N140 = system: N140
In short: as §1

P93_24 = system: P93_24
In short: as §1

P94_40 = system: P94_40
In short: as §1

PAD = system: PAD
In short: as §1

PC15 = system: PC15
In short: as §1

PC26 = system: PC26
In short: as §1

PC49 = system: PC49
In short: as §1

SC27B = system: SC27B
In short: as §1

TAB109 = system: TAB109
In short: as §1

TAB113 = system: TAB113
In short: as §1

TAB165 = system: TAB165
In short: as §1

W2 = system: W2
In short: as §1

Measured: Potency

C[C@H](O)[C@@H]1C(=O)N2C(C(=O)O)=C(SCCN=CN)C[C@@H]12
inactive: all assays above
